# Source: PMC5540273 (PLoS ONE, 2017)
# Assays:
# Conditions in all cases: concentration: 1 μM, replicates: in singlicate; n = 1
# PFTK1 = test system: T1, PFTK1
# T1 construct: gene CDK14
# PHKG1 = test system: PHKG1
# PHKG2 = test system: PHKG2
# PIK3C2B = test system: PIK3C2B
# PIK3C2G = test system: PIK3C2G
# PIK3CA = test system: PIK3CA
# PIK3CB = test system: PIK3CB
# PIK3CD = test system: PIK3CD
# PIK3CG = test system: PIK3CG
# PIK4CB = test system: T2, PIK4CB
# T2 construct: gene PI4KB
# 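Note: KINOMEscan kinase panel screen.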
Compound,%Inh (PFTK1) [%],%Inh (PHKG1) [%],%Inh (PHKG2) [%],%Inh (PIK3C2B) [%],%Inh (PIK3C2G) [%],%Inh (PIK3CA) [%],%Inh (PIK3CB) [%],%Inh (PIK3CD) [%],%Inh (PIK3CG) [%],%Inh (PIK4CB) [%]
O=C(NCCNc1ccnc(Nc2ccc(F)cc2)n1)Nc1ccccc1F [GSK1379880],13,0,0,0,62,0,0,21,0,13
c1ccc(-c2n[nH]cc2-c2ccnc3ccccc23)nc1 [GW271431],25,0,0,0,0,0,0,5,0,0
O=C1Cc2cc(Nc3nc(NCc4cccc(S(=O)(=O)C(F)(F)F)c4)ncc3C(F)(F)F)ccc2N1,0,3,0,0,0,0,0,13,8,4
O=C(Nc1n[nH]c2cc(-c3cccc(F)c3)ccc12)C1CC1 [SB-735464],3,0,0,19,20,0,4,14,16,18
